Assay [1] is described as follows: qHTS assay to identify small molecule antagonists of the estrogen related receptor (ERR) signaling pathway from Tox21 library - cell viability counter screen (AID 1224834). Also: nearly all actives have a fitted effect of over 30% in size. Also: potency is read from the fitted curve at half-maximal effect. In a few lines: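 Cytotoxicity of test substances is gauged in the same ERR cells used for the antagonist screen, after 17.5 h of compound treatment at 37 C, by CellTiter-Fluor fluorescence measured after 30 min.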

Assay [2] has as its target Luciferin 4-monooxygenase (Photinus pyralis) (UniProt P08659). Put plainly: qHTS assay to identify small molecule inhibitors of firefly luciferase (AID 1224835). Also: nearly all actives have a fitted effect of over 25% in size. In a few lines: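 Biochemical qHTS: compounds run as interplate titrations against purified firefly enzyme, with D-luciferin and ATP each at its KM concentration. Light output recorded by CCD imaging.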
(In general: Quantitative high-throughput screening tests each substance at several concentrations.)

Assay [3] is described as follows: qHTS assay to identify small molecule agonists of the constitutive androstane receptor (CAR) signaling pathway - cell viability counter screen (AID 1224836). Also: nearly all actives have a fitted effect of over 45% in size. Also: potency is read from the fitted curve at half-maximal effect. In a few lines: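 Fluorescence from CellTiter-Fluor indicates live cells after 23 h exposure. The human hepatoma line expresses hCAR and a CYP2B6-2.2kb reporter. Incubation medium contains 0.75 uM PK11195 (final).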

The nature of assay [4]: qHTS assay to identify small molecule antagonists of the constitutive androstane receptor (CAR) signaling pathway - cell viability counter screen (AID 1224837). Also: nearly all actives have a fitted effect of over 45% in size. Also: potency is read from the fitted curve at half-maximal effect. The method in brief: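 Multiplexed cytotoxicity read-out for the CAR antagonist screen: double-stable HepG2-CYP2B6-hCAR cells co-treated with 50 nM CITCO (final) and compound over 15 concentrations, incubated 23 hr, then assessed by CellTiter-Fluor fluorescence.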

Assay [5] in a line: qHTS assay to identify small molecule antagonists of the estrogen related receptor signaling pathway with the pleiotropic PPARgamma coactivator (PGC) from Tox21 10K library - cell viability counter screen (AID 1224840; active = well fitted cell-killing curve with a large enough effect in the repeat runs, not every such curve was filed as active; also: nearly all actives have a fitted effect of over 40% in size; also: potency is read from the fitted curve at half-maximal effect). In a few lines: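 Step one, plate 2,000 PGC/ERR cells per well; step two, incubate 6 h at 37 C/5% CO2; step three, pin-transfer compounds; step four, incubate 17.5 h; step five, add CellTiter-Fluor and read fluorescence after 30 min.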

Assay [6] has as its target Thyrotropin receptor (Homo sapiens) (UniProt P16473). The assay is described as follows: qHTS assay to identify small molecule agonists of the thyroid stimulating hormone receptor (TSHR) signaling pathway (AID 1224843; calls by dose curve; also: nearly all actives have a fitted effect of over 45% in size). In a few lines:
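Steps: seed 800 TSHR-HEK293 cells per well; add test compound and hold 30 min at ambient temperature; dispense cAMP-d2 then anti-cAMP cryptate; incubate 1 h at ambient; measure fluorescence intensity.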

The nature of assay [7]: qHTS assay to identify small molecule agonists of the hypoxia (HIF-1) signaling pathway - cell viability counter screen (AID 1224844; calls by dose curve; also: nearly all actives have a fitted effect of over 50% in size). The method in brief: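 Tox21 10K compounds were added to HRE-bla ME-180 cells (0.5% dialyzed FBS) and incubated 17 hrs at 37C; ATP-based CellTiter-Glo luminescence then reported cell viability in the same wells.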
A short description of assay [8]: qHTS assay to identify small molecule agonists of H2AX (AID 1224845; active = well fitted activation curve with a large enough effect in the signal ratio in the repeat runs, not every such curve was filed as active; the % refers to the signal ratio). In a few lines: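 Wild-type CHO-K1 cells, plated overnight, exposed 3hr at 37C to 15 concentrations (0.76% DMSO final). Lysed, then HTRF anti-pH2AX (S139) cryptate and anti-H2AX-d2 antibodies, 24 hr room temperature; 665/620 nm emission read.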
Assay [9] is described as follows: qHTS assay to identify small molecule agonists of the hypoxia (HIF-1) signaling pathway (AID 1224846; active = well fitted activation curve with a large enough effect in the signal ratio in the repeat runs, not every such curve was filed as active; the % refers to the signal ratio). In a few lines: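 Steps: seed ME-180 HRE-bla cells (2,000/well, 0.5% dialyzed FBS); incubate 5 hrs at 37C; pin-transfer compounds or DMSO; incubate 17 hrs; add LiveBLAzer B/G substrate CCF4-AM; measure reporter activation by FRET.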
The nature of assay [10]: qHTS assay to identify small molecule agonists of H2AX - cell viability counter screen (AID 1224847; calls by dose curve; also: nearly all actives have a fitted effect of over 30% in size; also: potency is read from the fitted curve at half-maximal effect). In a few lines: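 Viability of CHO-K1 (wild type) cells after 3 hr compound exposure was measured by CellTiter-Glo luminescence.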
The nature of assay [11]: qHTS RealTime-Glo MT Cell Viability Assay in HepG2 cells - 24 hour (AID 1224867). Also: nearly all actives have a fitted effect of over 50% in size. Also: potency is read from the fitted curve at half-maximal effect. The method in brief: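 HepG2 cells were seeded at 600 cells/well together with NanoLuc luciferase and a cell-permeant prosubstrate, preincubated 5 h at 37 C/5% CO2, then pin-dosed with compounds in DMSO. Nonlytic luminescence from viable cells was read at each time point.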
Assay [12] is described as follows: qHTS RealTime-Glo MT Cell Viability Assay in HEK293 cells - 32 hour (AID 1224868). Also: nearly all actives have a fitted effect of over 50% in size. Also: potency is read from the fitted curve at half-maximal effect. In a few lines:
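HEK293 cells were seeded at 600 cells/well together with NanoLuc luciferase and cell-permeant prosubstrate, preincubated 5 h at 37 C/5% CO2, then given compound in DMSO by pintool. Luminescence from viable-cell prosubstrate reduction was read repeatedly over 40 h.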

Assay [13] can be described thus: A CellTox Green Cytotoxicity Assay to monitor cytotoxicity in HEK293 cells - 0 hour (AID 1224869). Also: nearly all actives have a fitted effect of over 50% in size. In a few lines: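 Cytotoxicity was tracked continuously in HEK293 cells by a DNA-binding dye excluded from viable cells. Compounds were transferred in DMSO 5 h after seeding; fluorescence was recorded at intervals up to 40 h.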
Assay [14] addresses Nuclear receptor subfamily 1 group I member 3 (Homo sapiens) (UniProt Q14994). The assay is described as follows: qHTS assay to identify small molecule antagonists of the constitutive androstane receptor (CAR) signaling pathway (AID 1224838). Also: nearly all actives have a fitted effect of over 40% in size. Also: potency is read from the fitted curve at half-maximal effect. In a few lines:
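Compounds were titrated across 15 concentrations onto HepG2 cells double-stably expressing hCAR and a CYP2B6-2.2kb reporter, together with 50 nM CITCO (final). After 24 h at 37 C, luciferase activity was measured by luminescence.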

For assay [15] the target is unchanged. The assay is described as follows: qHTS assay to identify small molecule agonists of the constitutive androstane receptor (CAR) signaling pathway (AID 1224839).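 Also: HepG2 cells stably carrying human CAR and a CYP2B6 luciferase reporter; nearly all actives have a fitted effect of over 15% in size.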 The method in brief:
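Stable hCAR/CYP2B6-2.2kb HepG2 line in DMEM with 10% FBS; compounds (15 concentrations) and 0.75 uM PK11195 final, 24 h at 37 C/5% CO2, then ONE-Glo luminescence after 30 min.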

Assay [16] is described as follows: qHTS assay to identify small molecule antagonists of the estrogen related receptor signaling pathway with the pleiotropic PPARgamma coactivator (PGC) from Tox21 10K library (AID 1224841; call rule not given here; also: potency is read from the fitted curve at half-maximal effect). The method in brief:
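Antagonism in this quantitative HTS is taken from loss of luciferase signal in PGC/ERR cells. Cells (2,000/well) are treated with compounds in DMSO after a 6 h settling period and read by One-Glo luminescence after 18 h.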

A short description of assay [17]: qHTS assay to identify small molecule antagonists of the estrogen related receptor (ERR) signaling pathway from Tox21 library (AID 1224848). Also: nearly all actives have a fitted effect of over 50% in size. Also: potency is read from the fitted curve at half-maximal effect. The method in brief: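 Luminescent reporter read-out (ONE-Glo) from NTP's ERR cell line after 18 h treatment at 37 C with DMSO-dissolved Tox21 compounds; cells pre-plated 6 h beforehand at 2,000 per well.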
Assay [18] can be described thus: qHTS assay to identify small molecule agonists of the estrogen related receptor signaling pathway with the pleiotropic PPARgamma coactivator (PGC) from Tox21 10K library (AID 1224842). Also: nearly all actives have a fitted effect of over 15% in size. The method in brief:
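PGC/ERR reporter cell line, 2,000 cells per well, incubated 6 h at 37 C before 23 nL compound in DMSO was added. After 18 h at 37 C, One-Glo luminescence read following 30 min at room temperature.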

Assay [19] in a line: qHTS assay to identify small molecule agonists of the estrogen related receptor (ERR) signaling pathway from Tox21 library (AID 1224849; calls by dose curve; also: nearly all actives have a fitted effect of over 15% in size). To be noted: ERR reporter cell line, ONE-Glo luciferase, 18 h; at 92.4 µM (top of the series) unless noted. The method in brief:
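Agonist signal is luciferase luminescence from an ERR reporter cell line treated 18 h at 37 C with DMSO-dissolved compounds, read 30 min after ONE-Glo addition at room temperature.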

This is an account of results in PubChem BioAssay (Tox21).

Values without a mark were called inactive. Records with an inconclusive call do not appear. The source made the active and inactive calls. Unless noted, calls follow the shape of the dose curve; as a rule, active = well fitted curve in the direction sought with a large enough effect in the repeat runs; inconclusive = weak or mixed curves; inactive = no such curve, though single readings can be large; an effect the other way counts as inactive or inconclusive.
% is scaled to controls: 0 for no effect and ±100 for the full control effect.

Chain of Thyrotropin receptor (Homo sapiens) (P16473 whole entry, looked up): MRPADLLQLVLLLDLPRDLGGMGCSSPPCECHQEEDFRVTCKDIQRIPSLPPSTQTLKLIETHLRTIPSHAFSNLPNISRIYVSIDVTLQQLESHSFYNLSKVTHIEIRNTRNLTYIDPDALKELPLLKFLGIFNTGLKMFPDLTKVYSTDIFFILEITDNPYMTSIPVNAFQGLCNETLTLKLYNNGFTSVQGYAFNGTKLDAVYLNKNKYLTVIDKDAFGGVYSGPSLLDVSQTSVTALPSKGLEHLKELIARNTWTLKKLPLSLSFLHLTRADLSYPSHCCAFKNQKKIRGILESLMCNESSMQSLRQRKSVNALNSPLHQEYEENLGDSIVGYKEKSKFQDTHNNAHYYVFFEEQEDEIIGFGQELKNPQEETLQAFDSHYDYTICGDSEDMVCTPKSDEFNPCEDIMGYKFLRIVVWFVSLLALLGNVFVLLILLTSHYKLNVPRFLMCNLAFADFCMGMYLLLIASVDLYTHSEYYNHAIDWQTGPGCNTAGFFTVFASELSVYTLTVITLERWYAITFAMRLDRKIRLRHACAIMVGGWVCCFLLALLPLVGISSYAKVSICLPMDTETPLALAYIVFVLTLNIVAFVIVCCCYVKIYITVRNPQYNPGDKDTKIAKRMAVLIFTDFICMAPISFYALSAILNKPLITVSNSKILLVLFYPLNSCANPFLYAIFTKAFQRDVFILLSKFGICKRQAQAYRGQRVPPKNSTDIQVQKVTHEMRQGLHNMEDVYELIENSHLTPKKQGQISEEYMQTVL
Chain of Nuclear receptor subfamily 1 group I member 3 (Homo sapiens) (Q14994 whole entry, looked up): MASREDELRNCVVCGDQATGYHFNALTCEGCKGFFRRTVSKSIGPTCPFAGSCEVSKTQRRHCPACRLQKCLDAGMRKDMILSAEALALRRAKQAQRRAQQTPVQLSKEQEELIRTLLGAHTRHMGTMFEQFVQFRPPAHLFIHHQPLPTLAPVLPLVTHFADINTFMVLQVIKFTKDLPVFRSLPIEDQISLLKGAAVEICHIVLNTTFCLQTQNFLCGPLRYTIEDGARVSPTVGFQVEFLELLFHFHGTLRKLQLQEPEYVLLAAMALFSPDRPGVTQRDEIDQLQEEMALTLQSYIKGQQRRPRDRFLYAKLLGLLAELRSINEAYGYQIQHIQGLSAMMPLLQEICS
Chain of Luciferin 4-monooxygenase (Photinus pyralis) (P08659 whole entry, looked up): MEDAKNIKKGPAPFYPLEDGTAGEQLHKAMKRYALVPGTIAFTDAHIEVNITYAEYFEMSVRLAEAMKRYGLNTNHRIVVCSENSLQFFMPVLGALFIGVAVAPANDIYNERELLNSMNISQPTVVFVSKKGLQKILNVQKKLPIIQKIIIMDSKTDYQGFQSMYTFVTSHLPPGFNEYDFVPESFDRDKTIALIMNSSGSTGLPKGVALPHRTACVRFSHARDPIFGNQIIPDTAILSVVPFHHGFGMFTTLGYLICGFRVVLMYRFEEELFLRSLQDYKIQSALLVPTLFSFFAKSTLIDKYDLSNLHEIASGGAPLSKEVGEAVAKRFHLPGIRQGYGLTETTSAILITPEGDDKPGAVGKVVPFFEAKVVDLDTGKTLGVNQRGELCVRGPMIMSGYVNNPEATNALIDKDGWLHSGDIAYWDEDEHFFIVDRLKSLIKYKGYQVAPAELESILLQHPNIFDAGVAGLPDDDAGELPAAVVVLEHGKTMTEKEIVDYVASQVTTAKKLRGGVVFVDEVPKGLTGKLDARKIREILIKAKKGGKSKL

With `C=CC(=O)NCOCC(C)C`, the Potency entry in assay [1], in assay [2], in [3], in assay [4], in assay [5] and in assay [6] was “inactive” each time. Further, the Potency entry in [7], in [8], in [10], in [11], in assay [12] and in assay [13] was “inactive” throughout. For the same molecule, the call in assay [9] was inactive.

With `COc1cc2c(N3CCN(C(=O)Nc4ccc(OC(C)C)cc4)CC3)ncnc2cc1OCCCN1CCCCC1`, the Potency is 29.8 µM (active) in assay [1], 15 µM (active) in assay [14], 29.8 µM (active) in [5] and 9.52 µM (active) in assay [12]. The Potency entry in assay [2], in assay [15], in [16], in assay [6], in assay [8] and in assay [11] was “inactive” throughout. Further, in [13], the Potency entry is “inactive”. Further, the call in assay [9] was inactive.

As to `CC(=O)[C@H]1CC[C@H]2[C@@H]3C[C@H](C)C4=CC(=O)CC[C@]4(C)[C@H]3[C@@H](O)C[C@]12C`, the Potency result in [1], in assay [2], in assay [3], in assay [4], in assay [5] and in assay [16] was “inactive” throughout. Moreover, the Potency entry in [6], in assay [7], in assay [8], in assay [10], in [11] and in assay [13] was “inactive” in each case. Further, the result in assay [9] was inactive. For the same molecule, the Potency in assay [17] was 26.6 µM (active).

Turning to `COc1cc2ncnc(Nc3ccc(F)c(Cl)c3)c2cc1OCCCN1CCOCC1`, the Potency in assay [1] is 21.1 µM (active); in assay [10] it was 55.2 µM (active); in assay [17] it was 13.3 µM (active); in assay [12] it was 9.52 µM (active). Also, the Potency entry in assay [2], in [14], in assay [15], in assay [18], in assay [6] and in assay [8] was “inactive” each time. For the same molecule, the Potency entry in assay [13] was “inactive”. The outcome in assay [9] was inactive. For the same molecule, the activity change, positive = activation in assay [19] is -47.8% [at 42.5 µM].

Take `CC(C)(C)CC(C)(C)c1ccc(OCCO)cc1`: the Potency was 48.3 µM (active) in assay [1]; 48.3 µM (active) in assay [3]; 43 µM (active) in assay [4]; 54.2 µM (active) in [5]; 19.2 µM (active) in assay [16]; 100 µM (active) in assay [10]. Further, the Potency in assay [17] is 3.83 µM (active); in assay [12], 5.46 µM (active). The Potency entry in assay [2], in assay [18], in assay [7], in assay [8], in assay [11] and in assay [13] was “inactive” each time.

`CC(C)(O)c1ccccc1CC[C@@H](SCC1(CC(=O)O)CC1)c1cccc(/C=C/c2ccc3ccc(Cl)cc3n2)c1`: the Potency entry in assay [1], in assay [2], in assay [3], in assay [4], in [5] and in assay [16] was “inactive” throughout. Moreover, the Potency entry in [6], in assay [7], in assay [8], in [10], in assay [17] and in [11] was “inactive” throughout. In addition, the Potency entry in [12] and in assay [13] was “inactive” each time. In addition, in [9], the outcome was inactive. For the same molecule, the activity change, positive = activation in [19] was 1.93% [at 42.5 µM].

Take `CNCCCC1c2ccccc2C=Cc2ccccc21`: the results for the Potency in assay [1] and in assay [11] were 29.8 µM (active) and 21.3 µM (active), respectively. For the same molecule, the Potency entry in assay [2], in [16], in assay [6], in assay [8], in assay [10] and in [13] was “inactive” each time. The activity change, positive = activation in [19] is -23.5% [at 42.5 µM].

In the case of `COC(=O)CC(=O)C(C)(C)C`, the Potency entry in assay [1], in assay [2], in [3], in assay [4], in [5] and in assay [6] was “inactive” throughout. The Potency result in [8], in [11], in [12] and in assay [13] was “inactive” throughout.

Turning to `CC(=O)Nc1ccc(N)cc1`, the Potency result in [1], in [2], in assay [3], in assay [4], in [5] and in assay [6] was “inactive” throughout. Further, the Potency entry in [7], in assay [8], in assay [10], in assay [11], in assay [12] and in assay [13] was “inactive” each time. For the same molecule, in [9], the outcome was inactive.
